Hits are enriched below; roughly 4.8% of the tested compounds scored in any of these assays.
DAX1 inh-1 = blocks DAX1 repression of SF-1 activated StAR promoter; inhibition, % at 6.8 µM; hit rate 1.1% among 370,000; HEK293T StAR-luciferase reporter, SF-1/DAX-1 repression relief;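 active = inhibition above the mean over all tested compounds plus 3 SD, cut at about 3.6% in these data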;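 also: higher inhibition means more luminescence from relief of DAX-1 repression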
DAX1 inh-2 = inhibitors of human orphan nuclear receptor DAX1 (NR0B1). P51843. HEK293 Gal4-DAX1 luciferase reporter, luminescence. inhibition, % at 6.75 µM. hit rate 0.99% among 340,000;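 active = inhibition above the mean over all tested compounds plus 3 SD, cut at about 4.2% in these data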;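 also: inhibition shows as a rise in luminescence from relieved DAX1 repression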
Target sequence (P51843 207-470 limits assumed): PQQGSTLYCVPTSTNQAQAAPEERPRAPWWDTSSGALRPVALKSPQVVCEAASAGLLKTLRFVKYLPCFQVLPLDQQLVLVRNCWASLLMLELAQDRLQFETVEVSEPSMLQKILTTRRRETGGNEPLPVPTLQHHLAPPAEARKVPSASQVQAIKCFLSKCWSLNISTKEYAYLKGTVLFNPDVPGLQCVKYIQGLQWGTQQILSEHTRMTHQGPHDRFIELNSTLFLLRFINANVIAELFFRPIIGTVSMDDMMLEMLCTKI
ssDAF-12 act = S. stercoralis DAF-12 activation, primary screen | HEK293 ssDAF-12/GRIP1 lit1-tk-luc reporter, luminescence; % of 3 µM dafachronic acid response | activation, % at 6.8 µM | hit rate 1% among 370,000 | AID 652126;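 active = activation above the mean over all tested compounds plus 3 SD, cut at about 0.9% in these data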
hgDAF12 agonist = hgDAF-12 agonism, primary luciferase screen | HEK293 GAL4-hgDAF12 UAS-luciferase reporter, agonist luminescence; normalized to butyrate control | activation, % at 6.8 µM | hit rate 1.8% among 370,000;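 active = activation above a cutoff set at the mean of all screened compounds plus 3 SD, cut at about 10% in these data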
hcDAF12 agonist = activators of H. contortus DAF-12 nuclear receptor; HEK293 hcDAF-12 lit1-tk-luc reporter, luminescence; 0% DMSO, 100% Δ7-dafachronic acid; hit rate 1.4% among 370,000; AID 652067; activation, % at 6.8 µM;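 active = activation above the mean of all tested compounds plus 3 SD, cut at about 5.5% in these data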
SMARCA2 act = activators of SMARCA2 function. hit rate 1% among 370,000. activation, % at 9.1 µM. MG213 cells, MMTV-luciferase reporter, dexamethasone, overnight; in the data active = activation above about 7.8%
Numbers stand for hits; 0 = inactive; - = not tested or not shown.

SMILES	DAX1 inh-1	DAX1 inh-2	ssDAF-12 act	hgDAF12 agonist	hcDAF12 agonist	SMARCA2 act
Cc1cc(C)cc(NC(=O)CCNC(=O)N2C[C@H]3C[C@@H](C2)c2cccc(=O)n2C3)c1	0	4.3	0	0	0	0
COC(=O)CSC1=NN1c1cc(C)nc(N)n1	0	4.7	0	0	0	0
O=C(NC(CCC(O)CO)P(=O)(Oc1ccccc1)Oc1ccccc1)OCc1ccccc1 (stereo unspecified)	0	-	0	0	0	0
CC1CCCCN1CC(O)c1c[nH]c2ccccc12 (stereo unspecified)	0	0	0	0	6.4	0
CN1C(=O)NC(=O)/C(=C\C=C\c2ccccc2[N+](=O)[O-])C1=O	0	-	1.4	0	0	0
C=C1C[C@]2(O)[C@@]3(C)CCC(=O)C(C)(C)C3=C(O)C(=O)[C@@]2(C)[C@@H]2C(=O)O[C@@](C)(C(=O)OC)C(=O)[C@@]12C	0	5.0	0	0	0	0
COc1ccc2c(c1)CC1(CN2C)C(=O)NC(=O)N(c2ccc(F)cc2)C1=O (stereo unspecified)	0	0	0	0	6.0	0
Cc1cccc(C(C)c2cnc[nH]2)c1C (stereo unspecified)	0	-	0	0	0	0
O=Cc1cn(Cc2c(F)cccc2Cl)nc1-c1ccccc1	0	0	0	0	0	0
Brc1ccc2c(c1)-n1nncc1CNC2	0	-	0	0	0	0
CCOC(=O)[C@]12Cc3ccccc3[C@H]1N(C(C)C)C(=O)c1ccccc12	4.5	-	0	0	0	0
COc1ccc([C@@H]2C[C@H]3[C@@H](CN2)CON3C)cc1	0	-	0	0	0	0
COC(=O)C1=C(C)OC(N)=C(C#N)C12C(=O)Nc1ccccc12 (stereo unspecified)	0	0	0	0	0	0
CN1CC[C@@H]2CN[C@H](c3ccccc3)C[C@@H]21	0	-	0	0	0	0
Cc1c(C(c2ccccc2Cl)c2c(O)c3ccccc3oc2=O)c(=O)n(-c2ccccc2)n1C (stereo unspecified)	0	4.3	0	0	0	0
O=P(OCCCl)(OCCCl)OCCCl	0	-	0	0	0	0
Cc1c(P(=S)(c2ccccc2)c2ccccc2)c2ccccc2n1C	-	-	0	0	0	-
CCCCN1CCN(C(=O)COc2cc(=O)n(C)c3ccccc23)CC1	0	-	0	0	0	0
COc1cc2c(c(OC)c1OC)-c1ccc(O)c(=O)cc1C(NC(C)=O)CC2 (stereo unspecified)	0	6.4	0	0	0	0
Oc1ccc2ccccc2c1CN1CC=C(c2ccccc2)CC1	0	5.2	0	0	0	0
Cc1ccc(CS(=O)(=O)Cc2ccc(C(=O)N3CCC4(CC3)OCCO4)o2)cc1	0	0	0	0	0	0
COc1ccc(OC)c(-n2c(O)c(/C=C3\C=Nc4ccccc43)c(=O)[nH]c2=O)c1	0	0	2.9	0	0	0
O=C1CN(C(=O)COC(=O)Cc2ccccc2)c2ccccc2N1	0	4.4	0	0	0	0
Cc1cc(=O)n(-c2ccccc2)n1-c1ccccc1	0	4.8	0	0	0	0
COCCOC(=O)C1=C(N)OC(C)=C(C(=O)OC)C12C(=O)Nc1ccccc12 (stereo unspecified)	0	0	0	0	6.2	0
SMILES	DAX1 inh-1	DAX1 inh-2	ssDAF-12 act	hgDAF12 agonist	hcDAF12 agonist	SMARCA2 act
C=C(C=O)CC1CC(O)[C@]2(C)OC3CC4OC5C[C@]6(C)O[C@]7(C)CCC8OC9C[C@]%10(C)OC%11C(C)=CC(=O)OC%11CC%10OC9C[C@@H](C)C8OC7CC6O[C@]5(C)C/C=C\C4OC3CC2O1 (stereo partly specified)	-	-	0	0	0	-
CN1C(=O)c2ccccc2NC(=O)C1Cc1ccccc1 (stereo unspecified)	0	4.9	0	0	0	0
Cc1c(C(c2ccc(F)cc2)c2c(O)c3ccccc3oc2=O)c(=O)n(-c2ccccc2)n1C (stereo unspecified)	0	0	0	0	0	0
CC(NC(=O)OCc1ccccc1)P(=O)(Oc1ccccc1)Oc1ccccc1 (stereo unspecified)	0	-	0	0	0	0
Cc1ccc2cc(C=C(C#N)C#N)c(Cl)nc2c1	0	0	1.4	0	0	0
Cc1cc(OCC(=O)NC(Cc2ccc(Cl)cc2)C(=O)O)c2c3c(c(=O)oc2c1)CCC3 (stereo unspecified)	0	5.8	0	0	0	0
CCCCN1C(=O)NC(=O)C2(Cc3c(nc4ccccn4c3=O)N3CCc4ccccc4C32)C1=O (stereo unspecified)	0	0	0	0	6.0	0
O=C1NC(=O)C(=Cc2ccc(OCCOc3ccc([N+](=O)[O-])cc3)cc2)C(=O)N1	0	0	0	0	0	0
N#CCC[C@@H]1CC[C@]2(CCCN(Cc3ccccn3)C2)O1	0	-	0	0	0	0
COc1ccc2c(c1)NP(=S)(c1ccccc1)N2C (stereo unspecified)	4.5	5.3	0	0	0	0
COc1cc(C2c3cc4c(cc3CC3COC(=O)C32)OCO4)cc(OC)c1OC (stereo unspecified)	4.4	0	0	0	0	0
C[C@H]1CC[C@@H]2[C@@H](C)[C@H]3[C@H](C[C@H]4[C@@H]5CC=C6C[C@@H](O[C@@H]7O[C@H](CO)[C@H](O)[C@H](O[C@@H]8O[C@H](CO)[C@@H](O)[C@H](O)[C@H]8O)[C@H]7O[C@@H]7O[C@@H](C)[C@H](O)[C@@H](O)[C@H]7O)CC[C@]6(C)[C@H]5CC[C@]34C)N2C1	0	4.3	0	0	0	0
Cc1c(NP(=O)(C(C)(C)C)C(C)(C)C)c(=O)n(-c2ccccc2)n1C	0	0	0	0	0	0
COc1ccc(-n2c(=O)[nH]c3ccccc3c2=O)c(OC)c1	0	0	0	0	0	0
COc1cccc(-c2ccc3c(c2)C2c4cnnn4-c4ccccc4C(=O)N2CC3)c1 (stereo unspecified)	0	-	0	0	0	0
CC1(C)NC(=S)C(C)(C)N1N=O	0	0	6.5	0	0	0
C[N+]1=C(N)NC2=C3CCCCC3ONC2C1 (stereo unspecified)	-	-	0	0	0	-
Cc1ccc(S(=O)(=O)Cc2ccc(C(=O)N3CCC4(CC3)OCCO4)o2)cc1	0	0	0	0	5.8	0
CN1C(=O)C(Cc2ccccc2)C(=O)N(C)C1=O	0	0	0	0	0	0
Cc1nn(Cc2ccccc2)c(C)c1C=C1C(=O)NC(=S)NC1=O	0	0	0	0	6.1	0
CC1CCCCN1Cc1c[nH]c2ccccc12 (stereo unspecified)	0	0	0	0	0	0
CCc1ccc(-c2nn(Cc3ccccc3)cc2C=O)cc1	0	0	0	13	0	0

Assay outcomes as filed in PubChem.
